The source of these data is PubChem BioAssay (NCATS).

Test [1] can be described thus: qHTS profiling for inhibitors of Plasmodium falciparum (HB3) proliferation (AID 743324).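 Further: 100% = DMSO vehicle wells and 0% = artemisinin-treated control wells.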 As to conditions: Plasmodium falciparum HB3 blood-stage proliferation; at 28.7 µM (top of the series) unless noted. Summed up:
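P. falciparum HB3 grown in erythrocytes (0.3% parasitemia, 2.5% hematocrit final) with compound for 72 h at 37 C, 5% CO2. Parasite DNA detected by SYBR Green after saponin/triton lysis overnight; normalized to 0.29 uM artemisinin and DMSO.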

Test [2] in a line: qHTS profiling of the MIPE4 collection as inhibitors of Plasmodium falciparum (3D7) proliferation (AID 743344; call rule not given here;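 further: scaled between DMSO vehicle wells and 0.29 µM artemisinin as full inhibition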). As to conditions: P. falciparum 3D7 in erythrocytes, SYBR Green DNA fluorescence, 72 h; at 28.5 µM (top of the series) unless noted. Summed up:
(§1)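 Erythrocytes infected with P. falciparum (0.3% parasitemia, 2.5% hematocrit) incubated with compounds 72 h at 37 C, 5% CO2. Lysis with saponin/Triton buffer containing SYBR Green I, overnight at room temperature in the dark; DNA fluorescence (485/535 nm) normalised to 0.29 uM artemisinin and DMSO.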

A short description of test [3]: qHTS profiling of the MIPE4 collection as inhibitors of Plasmodium falciparum (DD2) proliferation (AID 743345; call rule not given here). Particulars: P. falciparum Dd2 in erythrocytes, SYBR Green DNA, 72 h; at 28.5 µM (top of the series) unless noted. The method in brief: as §1
A short description of test [4]: qHTS profiling of the MIPE4 collection as inhibitors of Plasmodium falciparum (DD2) proliferation (Rep 2) (AID 743346; call rule not given here). As to conditions: P. falciparum Dd2 in erythrocytes, SYBR Green DNA, 72 h; at 28.5 µM (top of the series) unless noted. Summed up: as §1
The nature of test [5]: qHTS profiling of the MIPE4 collection as inhibitors of Plasmodium falciparum (HB3) proliferation (AID 743347; call rule not given here;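 further: plate controls were DMSO vehicle wells for no effect and artemisinin wells for full effect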). As to conditions: P. falciparum HB3 in erythrocytes, SYBR Green DNA, 72 h; at 28.5 µM (top of the series) unless noted. Summed up: as §1
Test [6] can be described thus: High-throughput drug toxicity screening in the BPDCN cell line Gen2.2 (AID 1224824; call rule not given here;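 further: cells exposed to compounds for 48 h before reading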). Particulars: Gen2.2 BPDCN cells; at 45.8 µM (top of the series) unless noted. The method in brief:
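Seed 500 exponentially growing Gen2.2 cells/well; add compounds by pin tool; incubate 48 h, 37 °C, 5% CO2; add CellTiter-Glo, 15 min RT; read luminescence. % activity vs DMSO (100%) and bortezomib (0%).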

Test [7] is described as follows: High-throughput drug toxicity screening in the BPDCN cell line Cal-1 (AID 1224825; call rule not given here). Particulars: Cal-1 BPDCN cell viability, qHTS; at 45.8 µM (top of the series) unless noted. Summed up: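 500 Cal-1 cells/well, RPMI + glutamine + 10% FBS (phenol red-free); cpd added by pin tool; 48 h, 37C, 5% CO2; CTG 15 min RT, lumi read. Normalised: DMSO 100%, bortezomib 9.2 uM 0%.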

Test [8] can be described thus: qHTS assay for measurement of the activity of small molecule inhibitors on Zika virus induced Caspase-3 activity in human iPSC derived neural progenitor cells (hNPCs) (AID 1224857). Further: % of control where 0% means no effect; nearly all actives have a fitted effect of over 65% in size. Summed up:
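hNPCs seeded 350 cells/well, cultured 16–20 h; compounds added 1 h before ZIKV (2 FFU/cell), 37 C 6 h. Caspase-Glo 3/7 luminescence after 30 min RT; % inhibition from induction scaled to uninfected (0%) and infected (100%) wells.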

Test [9] can be described thus: qHTS assay for measurement of the activity of small molecule inhibitors on Zika virus induced Caspase-3 activity in human astrocytoma cells (AID 1224859).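 Further: plate controls were ZIKV-infected untreated cells for no effect and uninfected cells for full effect.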 Summed up: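 Luminescence read-out (Caspase-Glo 3/7, 30 min RT) of caspase activity in SNB-19 cells infected 6 h with ZIKV, 2 FFU/cell, after 1 h compound pretreatment; % inhibition from induction normalised to uninfected (0%) and infected (100%) wells.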

A short description of test [10]: qHTS Screen of the MIPE 4.0 Collection Against Ewings Sarcoma (RDES) (AID 1259252). Further: nearly all actives have a fitted effect of over 35% in size. Further: potency means the concentration at half of the fitted maximal effect. Summed up:
(§2)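 After a 4 h attachment period in RPMI/5% FBS, cells were pin-dosed with test compounds; DMSO served as negative and 9.2 uM bortezomib (final) as positive control. Luminescent CellTiter-Glo signal at 48 h defined viability.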

Test [11] can be described thus: qHTS Screen of the MIPE 4.0 Collection Against Ewings Sarcoma (TC71) (AID 1259253). Further: nearly all actives have a fitted effect of over 40% in size. Further: potency means the concentration at half of the fitted maximal effect. The method in brief:
as §2

Test [12] in a line: Identifying Small Molecule Inhibitors of Pancreatic Cancer Stem Cells (A2780, Spheroid) (AID 1259357).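 Further: compound exposure lasted 48 h before the ATP luminescence read; 100% = DMSO treated cells and 0% = wells without cells.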 Particulars: Potency: A2780 spheroid viability. The method in brief: (§3)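 Cytotoxicity read by CellTiter-Glo luminescence after 48 h compound exposure at 37C; percent activity scaled between DMSO-treated cells and cell-free wells. Spheroid formats used cells pre-formed 14 days in stem cell media on hydrogel.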

A short description of test [13]: Identifying Small Molecule Inhibitors of Pancreatic Cancer Stem Cells (SN12C, Adherent) (AID 1259358).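 Further: cell survival measured after 48 h of compound exposure.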 The method in brief:
(§4)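 Adherent (2D) versus sphere (3D) formats; spheres generated 14 d in SCM beforehand. Compound transferred by pin tool after 4 h, 48 h incubation, CellTiter-Glo endpoint.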

The nature of test [14]: Identifying Small Molecule Inhibitors of Pancreatic Cancer Stem Cells (SN12C, Spheroid) (AID 1259360).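 Further: 100% = DMSO-treated cells and 0% = wells without cells.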 Particulars: Potency: SN12C spheroid viability. The method in brief: as §3
Test [15] is described as follows: Identifying Small Molecule Inhibitors of Pancreatic Cancer Stem Cells (A278, Adherent) (AID 1259361). Further: nearly all actives have a fitted effect of over 35% in size. The method in brief: as §4
A short description of test [16]: Identifying Small Molecule Inhibitors of Pancreatic Cancer Stem Cells (Panc1, Adherent) (AID 1259362).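 Further: compound exposure lasted 48 h before the viability read; plate controls were DMSO-treated cells for no effect and cell-free media wells for full effect.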 As to conditions: Potency: viability. Summed up: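 Spheroids grown 14 days in stem cell media on hydrogel-coated nonadherent plates; 2D lines seeded directly. Compounds added after 4 h attachment, 48 h at 37C, 5% CO2; CellTiter-Glo luminescence normalized to DMSO (no inhibition) and no-cell wells (full inhibition).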

A short description of test [17]: qHTS Screen of the MIPE 4.0 Collection Against Ewings Sarcoma (TC32) (AID 1259256). Further: nearly all actives have a fitted effect of over 45% in size. Further: potency means the concentration at half of the fitted maximal effect. The method in brief:
as §2

Records with an inconclusive call do not appear. Calls of active or inactive are those of the source. Unless noted, the call rests on the fitted dose curve; in most records, active means well fitted curve in the direction sought with a large enough effect; inconclusive means small, poorly fitted or top-dose-only effect, or another doubt; inactive means no such curve, though single readings can be large; an effect the other way counts as inactive or inconclusive.

Consider `COc1cccc(OC)c1-c1cc(C(=O)NC2(C(=O)O)C3CC4CC(C3)CC2C4)nn1-c1ccnc2cc(Cl)ccc12` (stereo not given), for which, in test [1], the remaining proliferation (% of control), lower = more inhibition was 47.3%. The same molecule had a parasite growth, % of DMSO control in test [2] of 31.4%. Further, the parasite growth remaining, % of DMSO control (lower = more inhibition) in [3] worked out at 33.7%. Moreover, the parasite growth, % of control (lower = inhibition) in [4] came out at 29.8%. The growth, % of control in test [5] stood at 7.09%. Further, the cell viability, % of control (lower = more cytotoxic) in test [6] was 119%. Besides, in test [7], the viability (% of control) was 128%. The Potency entry in test [8], in test [9], in test [10], in test [11], in [12] and in test [13] was “inactive” in each case. The Potency result in [14] and in test [16] was “inactive” each time. In addition, the IC50 (viability decrease) in test [15] was 20.9 µM (active).
In test [2], `CCc1cccc(CC)c1NC(=O)N1Cc2[nH]nc(NC(=O)c3ccc(N4CCN(C)CC4)cc3)c2C1` returned a parasite growth, % of DMSO control of 19%. For the same molecule, in test [3], the parasite growth remaining, % of DMSO control (lower = more inhibition) was 82.8%. This molecule displayed a parasite growth, % of control (lower = inhibition) in [4] of 21.6%. For the same molecule, the growth, % of control in [5] turned out to be 6.85%. Also, the cell viability, % of control (lower = more cytotoxic) in [6] is 146%. In addition, in test [7], the viability (% of control) was 12.8%. The Potency result in test [8] and in test [9] was “inactive” throughout. The Potency in test [10] was 5.9 µM (active); in test [11], 4.18 µM (active); in [17], 0.526 µM (active).
`CCCCC(C)(C)[C@H](O)C=C[C@H]1[C@H](O)CC(=O)[C@H]1CC=CCCCC(=O)O` registered a parasite growth, % of DMSO control in test [2] of 76.7%. Besides, the parasite growth remaining, % of DMSO control (lower = more inhibition) in test [3] was found to be 135%. The same molecule came in with a parasite growth, % of control (lower = inhibition) in test [4] of 39.2%. This molecule also returned a growth, % of control in [5] of 75.8%. Moreover, in [6], the cell viability, % of control (lower = more cytotoxic) is 29.2%. In test [7], the viability (% of control) worked out at 11.7%. In addition, the Potency result in test [8], in [9] and in test [10] was “inactive” in each case. Besides, the Potency in [11] is 18.7 µM (active); in test [17], 23.5 µM (active).
Take `COc1cc2ncnc(Nc3cc(Br)c(O)c(Br)c3)c2cc1OC`: the parasite growth, % of DMSO control in test [2] came out at 10.7%. Besides, in test [3], the parasite growth remaining, % of DMSO control (lower = more inhibition) amounted to 54.4%. The same molecule had a parasite growth, % of control (lower = inhibition) in test [4] of 43.2%. The same molecule yielded a growth, % of control in test [5] of 5.25%. The cell viability, % of control (lower = more cytotoxic) in test [6] was 15.7%. For the same molecule, in test [7], the viability (% of control) was found to be 11%. The Potency result in [8] and in test [9] was “inactive” throughout. Also, the Potency was 0.0418 µM (active) in [10], 0.059 µM (active) in test [11] and 0.418 µM (active) in [17].
The molecule `C[C@]12C=CC(=O)C=C1CC[C@@H]1[C@@H]2[C@@H](O)C[C@@]2(C)[C@@H]1CC[C@]2(O)C(=O)CO` registered a parasite growth, % of DMSO control in test [2] of 84.7%. Further, the parasite growth remaining, % of DMSO control (lower = more inhibition) in test [3] amounted to 100%. This molecule also displayed a parasite growth, % of control (lower = inhibition) in test [4] of 86.4%. In [5], this molecule gave a growth, % of control of 78%. The cell viability, % of control (lower = more cytotoxic) in test [6] came out at 87.5%. Besides, in test [7], the viability (% of control) was 14.3%. In addition, the Potency result in test [8], in [9], in [10], in test [11] and in test [17] was “inactive” each time.
With `Cc1cnc(CNC(=O)c2c(=O)c3ccc(N4CCCN(C)CC4)nc3n3c2sc2ccccc23)cn1`, the parasite growth, % of DMSO control in test [2] worked out at 6.1% [at 9.64 µM]. Further, the parasite growth remaining, % of DMSO control (lower = more inhibition) in [3] came to 8.18% [at 9.64 µM]. In addition, the parasite growth, % of control (lower = inhibition) in [4] worked out at 13.1% [at 9.64 µM]. The growth, % of control in test [5] was 3.84% [at 9.64 µM]. Besides, the cell viability, % of control (lower = more cytotoxic) in test [6] is 230% [at 23.2 µM]. Also, in test [7], the viability (% of control) worked out at 1.44% [at 23.2 µM]. Besides, the Potency result in test [8], in [9] and in [17] was “inactive” in each case. In addition, the Potency in test [10] and in [11] was 7.24 µM (active) throughout.
Consider `Cc1cc2c(cc1C1(c3ccc(C(=O)O)cn3)CC1)C(C)(C)CCC2(C)C`, for which the remaining proliferation (% of control), lower = more inhibition in [1] turned out to be 94.8%. In test [2], this molecule displayed a parasite growth, % of DMSO control of 58.3%. The parasite growth remaining, % of DMSO control (lower = more inhibition) in [3] was 95.5%. In test [4], this molecule gave a parasite growth, % of control (lower = inhibition) of 77.6%. This molecule also came in with a growth, % of control in [5] of 78.5%. Further, the cell viability, % of control (lower = more cytotoxic) in [6] turned out to be 529%. Moreover, the viability (% of control) in [7] came out at 121%. Besides, the Potency result in [8], in test [9], in test [10], in [11], in [17] and in test [12] was “inactive” each time. Moreover, the Potency result in test [13] is “inactive”.
